# IL-2 act – IL-2 activation; IL-2 activation reporter assay, cell-based qHTS; stimulated with anti-CD3/CD4/CD28 beads; in transgenic mouse T cells; activation, % (series mostly up to about 46 µM); 360,000 tested, 0.065% active; AID 652025; in the data active = activation above about 50%; inconclusive = mostly about 30% to 49%; note: 0% is about no effect
#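 Readout is EGFP and DsRed signal by fluorescent plate cytometry after 18 h at 37 degrees C. Transgenic mouse T cells (750/well) received compound for 60 min before bead stimulation (anti-CD3, anti-CD4, anti-CD28); memory T cells served as non-tolerant control.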
# PKM2 act – PKM2 (human) enzyme activation | 260,000 tested, 0.34% active | Potency, µM (titrated, usually from 57.5 µM), without a hit: at the top dose activation, hits mostly activators | P14618 | purified PKM2, Kinase-Glo ATP luminescence, activation; response scale: 0% is enzyme alone, no compound | AID 1631; note: potency is the fitted concentration of half-maximal effect; % is set by controls: 0 for no effect and ±100 for the full control effect; nearly all actives have a fitted effect of over 55% in size
# Target sequence (P14618 whole entry, looked up): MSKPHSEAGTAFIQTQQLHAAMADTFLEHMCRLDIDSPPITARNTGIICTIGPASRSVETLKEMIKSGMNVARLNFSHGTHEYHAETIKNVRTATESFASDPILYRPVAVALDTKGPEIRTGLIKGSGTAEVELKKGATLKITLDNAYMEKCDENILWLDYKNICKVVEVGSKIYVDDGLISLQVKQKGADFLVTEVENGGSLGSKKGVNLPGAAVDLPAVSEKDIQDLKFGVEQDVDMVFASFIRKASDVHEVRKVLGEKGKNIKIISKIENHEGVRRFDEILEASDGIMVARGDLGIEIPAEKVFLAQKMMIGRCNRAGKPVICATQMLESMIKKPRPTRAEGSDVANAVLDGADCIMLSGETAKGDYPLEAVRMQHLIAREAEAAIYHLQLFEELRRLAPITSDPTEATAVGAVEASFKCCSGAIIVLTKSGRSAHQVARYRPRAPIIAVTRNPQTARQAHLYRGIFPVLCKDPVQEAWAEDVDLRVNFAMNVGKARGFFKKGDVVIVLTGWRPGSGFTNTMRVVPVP
#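 Purified hPK-M2 (>95%) run at intermediate activity with 0.1 mM ADP and 0.5 mM PEP in 50 mM imidazole pH 7.2, KCl, MgCl2; 1 h room temperature. ATP formed read by Kinase-Glo luminescence; normalized to uninhibited and no-enzyme controls.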
# TCR act – activators of T cell receptors | 330,000 tested, under 10 active | Potency, µM (series often up to 9.22 µM), without a hit: top-dose activation of IL-2 secretion, usual class: activators | primary human leukocytes, anti-CD3, IL-2 HTRF, 48 h | AID 504894; note: % of control where 0% means no effect
#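 Human primary leukocytes + a-CD3 beads + cpd, 48 hr; IL-2 in supernatant by HTRF (ex 320nm / em 665nm). No co-stimulatory signal supplied.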
# a7 integrin act – integrin-mediated muscular dystrophy alleviation activation; alpha7betagal myoblasts, beta-gal FDG fluorescence, 48 h; Potency, µM (titrated, usually from 38.3 µM), for inactives: at the top dose activation, usual class: activators; 350,000 tested, 0.064% active; AID 624291;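 note: potency is the fitted concentration of half-maximal effect; 100% = response of the positive control SU9516; nearly all actives have a fitted effect of over 60% in size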
#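 Alpha7betagal+/- myoblasts (passage 13) were plated 16-24 hr, then exposed to compounds (1:260 dilution of DMSO stock) for 48 hours at 37C. After MPER lysis, β-galactosidase reporter activity was read as FDG fluorescence (ex 480/em 540) after 30 minutes.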
# Tb PFK inh – T. brucei PFK enzyme inhibition. AID 485367. O15648. T. brucei PFK, ADP-Glo luminescence. 330,000 tested, 0.17% active. Potency, µM (series often up to 57.5 µM), for inactives: at the highest dose activity, negative = inhibition, hits mostly inhibitors;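 note: potency is the fitted concentration of half-maximal effect; 0% = uninhibited 1x PFK enzyme wells and -100% = no-enzyme wells; nearly all actives have a fitted effect of over 60% in size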
#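 Luminescent ADP detection (ADP-Glo, two-step: ATP depletion then ADP-to-ATP conversion for luciferase) reported PFK activity after 45 min room-temperature reaction of 1.25 nM enzyme with 0.5 mM F6P and 0.1 mM ATP at pH 8.0.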
# AT treatment – potential ataxia-telangiectasia treatment. Potency, µM (titrated, usually from 57.5 µM), for inactives: top-dose activation, hits mostly activators. F2112 A-T fibroblasts, KAP-1 phosphorylation AlphaLISA; neocarzinostatin DNA damage 30 min before lysis. AID 485349. 320,000 tested, 0.19% active; note: potency is the fitted concentration of half-maximal effect; % of control where 0% means no effect; nearly all actives have a fitted effect of over 45% in size
#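 hTERT-immortalized A-T patient fibroblasts (F2112), 500 cells/well in OPTI-MEM, 1% FBS, got compounds for 60 min, then NCS for 30 min at 37C. Lysates were then assayed for phospho-KAP-1 by AlphaLISA (anti-pKAP1 donor, anti-KAP1 acceptor beads), 6 hr at 25C.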
# * = called active by the depositor; ? = inconclusive; . = not tested or not shown; [ ] = another dose, or the depositor's remark. Shown are actives, neighbours in structure and some others; about 0.69% of the full set was active somewhere. Unless noted, calls come from the whole dose curve; as a rule, active = well fitted curve in the direction sought with a large enough effect; inconclusive = small, poorly fitted or top-dose-only effect, or another doubt; inactive = no such curve, though single readings can be large; an effect the other way counts as inactive or inconclusive.
SMILES,IL-2 act,PKM2 act,TCR act,a7 integrin act,Tb PFK inh,AT treatment
CC(Cc1ccccc1)C(=O)NCCc1c[nH]c2ccccc12 (configuration not stated),.,4%,.,.,.,.
COc1cc(C#Cc2c(C=O)n(C)c3ccccc23)cc(OC)c1,51*,.,13%,14%,0%,?
COc1ccc(NC(=O)c2cccc(N3C(=O)c4ccc(C(=O)Nc5ccc(OC)c(O)c5)cc4C3=O)c2)cc1O,2,-6%,13%,4.5µM*,7%,5%
Cn1c2ccccc2c2cnn(CC(=O)Nc3cccc(F)c3)c(=O)c21,0,3%,1%,-4%,3%,-6%
CCOC(=O)Cc1csc(NC(=O)CSc2nnc(C(C)C)n2C)n1,2,-15%,-2%,-14%,1%,0.71µM*
CCOC(=O)C1CCN(C(=O)c2cc3ccc(OC)cc3[nH]2)CC1,3,.,6%,-7%,-4%,-3%
O=S(=O)(NCCCO)c1ccc2c(c1)Cc1cc(S(=O)(=O)NCCCO)ccc1-2,1,13µM*,-1%,11%,7%,-1%
Cc1cc(=O)n2c3c(sc2n1)C(=O)N(Cc1ccccc1)C3=O,.,28µM*,.,.,0%,15%
O=C(CCl)N1CCN(S(=O)(=O)c2ccc3ccccc3c2)CC1,0,13µM*,7%,-68%,-1%,-6%
COc1cc(C(C(=O)NC2CCCCC2)N(C(=O)c2snc(C(N)=O)c2N)c2ccc(C)cc2)ccc1O (configuration not stated),-3,5%,-2%,7.9µM*,0%,1%
C/C=C(\C)C(=O)N1CC2(CC(c3cccc(NC(=O)COc4ccc(Cl)cc4)c3)=NO2)C[C@@H]1C(N)=O (some centres not stated),0,2%,-2%,35%,-14%,-19%
Cc1cc(C2=CC(C)(c3cc(C)oc3C)Nc3nc(C(F)(F)F)nn32)c(C)o1 (configuration not stated),.,22µM*,.,.,5%,?
CCCCCCSc1cccc(-c2nc3ccccn3c2NCc2ccccc2)c1,0,.,1%,-8%,0%,15%
CC(=O)C1=C(C)NC(SCc2cccc([N+](=O)[O-])c2)=C(C#N)C1c1ccco1 (configuration not stated),-6,7.9µM*,18%,-12%,3%,0%
COC(=O)[C@@]1(Cc2ccc(F)cc2)[C@H]2c3cc(C(=O)N(C)C)n(Cc4ccc(O)c(OC)c4)c3C[C@H]2CN1C(=O)c1ccccc1,.,3%,.,.,.,.
CSc1ccc(Cl)c(C(=O)N2CCN(c3ncccn3)CC2)c1,0,.,3%,-29%,-1%,-7%
CSCCC1NC(=O)N(CC(=O)Nc2ccc(-c3ccccc3)cc2)C1=O (configuration not stated),-2,-1%,4%,6%,4%,-3%
COC(=O)C1=C(C(=O)OC)[C@@H]2N(C)c3ccc(OC)cc3[C@@]23C[C@@H](C(=O)OC)N(S(=O)(=O)c2ccc(C#N)cc2)C3=N1,.,1%[11.5 µM],.,.,.,.
CCOC(=O)c1c(-c2ccc(C)o2)csc1NC(=O)CN1CCCCC1,-6,27%,-7%,-38%,?,20%
CCOC(=O)c1cnc2ccc(C)cc2c1N(C)Cc1ccccc1,0,.,-6%,-40%,11%,22µM*
CCCCC[C@H](C)N1C[C@H](COCc2ccccc2)Oc2cc(N3CCC[C@H]3COC)ccc2S1(=O)=O,0,.,.,.,.,.
O=C(c1ccc(Cn2cc(Cl)cn2)cc1)N1CCN(c2ccccc2)CC1,-4,16µM*,3%,22%,.,.
O=[N+]([O-])c1ccc(NN=Cc2ccc3c(c2)OCO3)nc1,0,.,1%,10%,.,.
COC(=O)C1=C(C(=O)OC)[C@@H]2N(C)c3ccc(OC)cc3[C@@]23C[C@@H](C(=O)OC)N(S(=O)(=O)c2ccc4c(c2)OCCN4C)C3=N1,.,-2%[11.5 µM],.,.,.,.
Cn1c2cc(C#N)sc2c2cnn(Cc3ccc(F)cc3)c(=O)c21,0,.,3%,.,-2%,-5%
SMILES,IL-2 act,PKM2 act,TCR act,a7 integrin act,Tb PFK inh,AT treatment
CCN1C(=O)c2cccc3c(S(=O)(=O)Nc4nc(C)cs4)ccc1c23,1,4µM*,1%,?,2%,-3%
Cc1ccc2cc(CN(CC(C)C)S(=O)(=O)c3cccc4nonc34)c(=O)[nH]c2c1,65*,.,1%,23%,-2%,3%
CS(=O)(=O)Cc1cccc(C(=O)NN(c2ccccc2)c2ccccc2)c1,0,-7%,-35%,13µM*,2%,2%
CCC(C)Sc1cccc(-c2nc3ccc(C)cn3c2NCc2ccccc2)c1 (configuration not stated),-1,.,-2%,-41%,-29%,22µM*
CC(=O)c1c(C(C)=O)c(C)n(-c2ccc(C(=O)O)cc2)c1C,-1,1%,0%,37%,1%,-10%
Cn1ccc2cc(-c3ccc4ncnc(NCc5cccnc5)c4c3)ccc21,.,.,.,.,-1%,8%
CN(C(=O)c1cc(C(=O)N(C)c2ccccc2)cc([N+](=O)[O-])c1)c1ccccc1,2,1%,0%,-11%,5%,40µM*
CCN(CC)S(=O)(=O)c1cccc(NC(=O)C2CC(=O)N(c3ccc4c(c3)OCCO4)C2)c1 (configuration not stated),0,.,-2%,-24%,2%,2%
CCCn1c(-c2ccc(F)cc2)nc2c(NCC(C)(C)CN(C)C)nc(C)nc21,.,-3%,.,.,.,.
c1ccc(CCNc2c3c(nc4ncnn24)CCC3)cc1,-2,25µM*,.,-4%,2%,13%
CC(=O)c1sc2nc(C)c3c(c2c1N)CCCC3,0,12%,1%,?,2%,35µM*
COC(=O)c1ccccc1S(=O)(=O)N1CCc2nc(-c3ccccc3)c3c(c2C1)CO[C@@H](C)C3,.,-6%[11.5 µM],.,.,.,.
O=C(c1ccccc1)N1N=C(c2ccccc2)CC1c1ccccc1O (configuration not stated),-3,0%,2%,4%,2%,8%
O=C(COc1ccccc1)N1CCN(S(=O)(=O)c2ccc(Br)cc2)CC1,0,.,5%,14%,-1%,11%
COC(=O)[C@@H]1C[C@H]1[C@@H](NC(=O)c1ccc(Br)cc1)c1ccccc1,.,0%,.,.,.,.
O=C(CN1CCN(c2ccccn2)CC1)Nc1cccc(Br)c1,0,.,5%,0%,?,16µM*
O=C(CCc1ccc(O)cc1)c1c(O)cc(O)cc1O,0,27%,5%,-2%,11%,28µM*
CNc1c([N+](=O)[O-])cnn1-c1ccc(Cl)cc1Cl,-2,11µM*,-5%,-1%,4%,0%
